# Assay results reported in PubChem BioAssay AID2283302 (EPA ToxCast).
# Results filed as inconclusive are left out. Active and inactive are the calls of the source. Rule for the calls: active = hit-call score of the fitted dose curve at least 0.9, where 1 is the maximum; inconclusive = response in the unintended direction; inactive = score below 0.9.
# Target: rat Gamma-HydroxyButyrate Receptor (GHB), Tspan17 (gene 306771) (UniProt Q4V8E0)
# Assay: NVS_GPCR_rGHB: NovaScreen (NVS) G Protein-Coupled Receptor Assay for rat Gamma-HydroxyButyrate Receptor (GHB)
# Experimental: NVS_GPCR_rGHB is a biochemical, single-readout assay that uses extracted gene-proteins from Rat forebrain in a tissue-based cell-free assay. Measurements were taken 1 hour after chemical dosing in a 48-well plate.NVS_GPCR_rGHB is one of one assay component(s) measured or calculated from the NVS_GPCR_rGHB assay. It is designed to make measurements of radioligand binding, a form of binding reporter, as detected with scintillation counting signals by Filter-based radiodetection technology.Data from the assay component NVS_GPCR_rGHB was analyzed into 1 assay endpoint. This assay endpoint, NVS_GPCR_rGHB, was analyzed in the positive analysis fitting direction relative to DMSO as the negative control and baseline of activity. Using a type of binding reporter, loss-of-signal activity can be used to understand changes in the binding as they relate to the gene Tspan17. Furthermore, this assay endpoint can be referred to as a primary readout, because the performed assay has only produced 1 assay endpoint. To generalize the intended target to other relatable targets, this assay endpoint is annotated to the gpcr intended target family, where the subfamily is metabotropic glutamate receptor.
# Binding assays used specific radioligands (tritiated, iodinated) with non-radioactive competitive displacement ligands in agonist or antagonist protocols (as indicated) and various reference compounds and inhibitors to titrate specific binding to receptors and transporters. Most enzyme assays (CYPs, kinases, phosphatases, proteases, HDACs) used recombinant protein and specific substrates (fluorescence mostly, some colorimetric and radioactive) and inhibitors, followed by a biochemical separation of substrate and product. All assays for the biochemical HTS were initially run in duplicate at a single concentration (10 uM for CYP450 assays and 25 uM for all others). Assay-chemical combinations meeting a pre-defined threshold (e.g., 30% inhibition and other criteria defined below) were then run in singleton concentration-response format with maximum concentration of 20 uM for CYPs and 50 uM for all others. Each assay was run with positive and negative controls, and concurrent controls on every plate. The follow-up (secondary) screen tested active chemical-pairs in concentration series, as well as a few additional assays not tested in the primary screen, some selected negative inactives, and several cases re-run in the concentration series for confirmatory purposes.
# rat Gamma-HydroxyButyrate Receptor (GHB), Tspan17 (gene 306771), sequence (Q4V8E0 whole entry, looked up): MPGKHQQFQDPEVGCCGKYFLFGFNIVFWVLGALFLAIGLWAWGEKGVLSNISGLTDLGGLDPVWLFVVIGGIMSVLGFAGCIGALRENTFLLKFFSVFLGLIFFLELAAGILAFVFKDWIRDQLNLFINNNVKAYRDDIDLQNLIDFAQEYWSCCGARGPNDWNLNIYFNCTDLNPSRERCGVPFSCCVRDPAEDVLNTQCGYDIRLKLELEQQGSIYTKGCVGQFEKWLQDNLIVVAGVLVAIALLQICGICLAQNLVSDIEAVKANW
Structure (SMILES),outcome,AC50
COC(=O)CSc1cc(N=c2sc(=O)n3n2CCCC3)c(F)cc1Cl,inactive,–
Cn1c(=O)cc(Oc2ccc(F)cc2F)c2cnc(NCC(C)(C)O)nc21,–,0.166 µM (active)
Cc1cccc(Nc2cc(Cl)nc(SCC(=O)O)n2)c1C,–,19.2 µM (active)
O=C(O)c1cccc(N(Cc2cccnc2)c2ccc(OC(F)F)c(OC(F)F)c2)c1,inactive,–
